This is part of a sample that, as a whole, favours compounds with a hit. Of some 79,000 tested, about 15% had one in any assay. No stated cut-off is given here; in the data, active means growth inhibition above about 70%; inactive means the rest.
What was measured:
[1] = NCI Yeast Anticancer Drug Screen. Data for the rad50 strain (AID 155);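 further: 0% = growth of vehicle-only cultures of the same strain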; conditions: S. cerevisiae rad50 strain growth inhibition; at 50.0 µM; stronger effect = higher value
In short: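 Genetically altered yeast (DNA repair pathway); compound treatment; growth inhibition vs vehicle ctrl.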

[2] = NCI Yeast Anticancer Drug Screen. Data for the mec2-1 strain (AID 157); conditions: S. cerevisiae mec2-1 strain, at 50.0 µM, stronger effect = higher value
In short: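 Readout is yeast growth inhibition, normalised to vehicle-treated controls, in the mec2-1 strain exposed to compound.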

[3] = NCI Yeast Anticancer Drug Screen. Data for the sgs1 mgt1 strain (AID 161);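 further: 0% = growth of cultures given vehicle only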; conditions: S. cerevisiae sgs1 mgt1 strain, at 50.0 µM, stronger effect = higher value
In short: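 This yeast growth screen uses a strain with defined DNA-repair lesions; compound-treated growth is compared with vehicle-treated growth.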

[4] = NCI Yeast Anticancer Drug Screen. Data for the cln2 rad14 strain (AID 165);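 further: 0% = growth equal to vehicle treated cultures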; conditions: S. cerevisiae cln2 rad14 strain, at 50.0 µM, stronger effect = higher value
In short: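 Relative to vehicle controls, growth inhibition of compound-treated cln2 rad14 yeast was recorded.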

[5] = NCI Yeast Anticancer Drug Screen. Data for the bub3 strain (AID 167); conditions: S. cerevisiae bub3 mutant strain, at 50.0 µM, stronger effect = higher value
In short: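 Yeast carrying a defined mutation is treated with each compound, and growth is compared with that of vehicle-exposed cells to give inhibition.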

[6] = NCI Yeast Anticancer Drug Screen. Data for the mlh1 rad18 strain (AID 175); conditions: S. cerevisiae mlh1 rad18 strain growth inhibition; at 50.0 µM; stronger effect = higher value
In short: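 Test agents were incubated with a yeast strain of defined genotype (DNA damage repair defect). Inhibition of growth was derived by comparison with vehicle-exposed cultures.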

Measured: growth inhibition

COc1ccc(CCCCC(=O)O)cc1
inactive: [1] -12.1% | [2] -3.4% | [3] -0.65% | [4] -2.7% | [5] -7.55% | [6] -9.1%

CC(C)(C)CP(=S)(CCP(CCP(=S)(CC(C)(C)C)CC(C)(C)C)CCP(=S)(CC(C)(C)C)CC(C)(C)C)CC(C)(C)C
inactive: [1] -0.75% | [2] -14.6% | [3] -18% | [4] 9.6% | [5] 0.65% | [6] -16.1%

CCCCNC(C(=O)c1ccc(N(C)C)cc1)c1ccccc1 (configuration not stated)
inactive: [1] 3.7% | [2] -10.6% | [3] -3.1% | [4] -8.15% | [5] 2.95% | [6] -13.9%

CC1=NNC(=O)C1(C)C
inactive: [1] -16.4% | [2] 0.7% | [3] -20.6% | [4] 26.1% | [5] 3.3% | [6] 4.55%

C=C(C)COC(=O)COc1ccc(Cl)cc1
inactive: [1] 1.05% | [2] -32.7% | [3] -3.5% | [4] 0.45% | [5] 3.5% | [6] 5.45%

CSCCCNC(=O)c1csc(-c2csc(CCNC(=O)[C@@H](NSc3ccccc3[N+](=O)[O-])[C@@H](C)O)n2)n1
inactive: [1] 0.15% | [2] 6.05% | [3] 1.3% | [4] -22.1% | [5] 0.95% | [6] 18.9%

O=C(O)CCN1CCSC1=O
inactive: [1] 7.15% | [2] 12.6% | [3] -4.3% | [4] 3.75% | [5] 2.35% | [6] 1.8%

COC(=O)NN(C(=O)OC)C12CCCC1N(C(=O)OC)N(C(=O)OC)c1c2ccc2ccccc12 (configuration not stated)
inactive: [1] 32.1% | [2] -1.55% | [3] 0.6% | [4] -4.9% | [5] 1.9% | [6] 6.75%

CCOC(=O)C(=O)Nc1ccccc1C(C)C
inactive: [1] 12.4% | [2] 6.05% | [3] 0.2% | [4] -7.15% | [5] -9% | [6] 6.35%

CC(C)(N)COCOCC(C)(C)N
inactive: [1] 6.8% | [2] -5.35% | [3] -1.15% | [4] 2.4% | [5] 5.8% | [6] 0%

CC(=O)Nc1ccc(C(=O)CC(c2ccccc2)N2CCOCC2)cc1 (configuration not stated)
inactive: [1] 4.3% | [2] 14.1% | [3] 11.9% | [4] -19% | [5] 26.1% | [6] 2.8%

C=CCOCC(CCl)OC(=O)C(C)C (configuration not stated)
inactive: [1] -4.95% | [2] -11.8% | [3] -13.3% | [4] -9.9% | [5] 0.7% | [6] -20.2%

CC1CCC(C(C)C)C(OC2(c3ccccc3)OC(=O)c3ccccc32)C1 (configuration not stated)
inactive: [1] 23.7% | [2] -5.7% | [3] 15.4% | [4] 8.55% | [5] 8.65% | [6] 16.4%

COc1ccc(C)cc1NC(=S)NC(=O)C(C)Oc1ccccc1 (configuration not stated)
inactive: [1] 11.8% | [2] 46.5% | [3] 59.5% | [4] -27% | [5] 28.6% | [6] 32.9%

CCCCCCCCOc1ccc(C=Nc2ccc(C)cc2)cc1
inactive: [1] -2.05% | [2] 19.3% | [3] 0.45% | [4] -9.8% | [5] 16.9% | [6] 13%

Cc1cc(S(=O)(=O)Nc2n[nH]c(Nc3ccc4ccccc4c3)n2)c(S)cc1Cl
inactive: [1] 34.2% | [2] 5.85% | [3] 29.2% | [4] 36.5% | [5] 35.9% | [6] 39.9%

C=CCNC(=O)N(CCCCC(NC(C)=O)C(=O)NCc1ccccc1)Cc1ccccc1 (configuration not stated)
inactive: [1] 11.7% | [2] 6.55% | [3] -12.7% | [4] 11.5% | [5] 16.4% | [6] 11.9%

CC(=O)N1c2ccccc2S(=O)(=O)c2ccccc21
inactive: [1] 1.6% | [2] 12.7% | [3] 0.75% | [4] -15.9% | [5] 2.05% | [6] 0.25%

O=[N+]([O-])c1cccc(/C=C/COc2ccccc2)c1
inactive: [1] -1.35% | [2] -10.4% | [3] -10.8% | [4] -48.7% | [5] 10.6% | [6] -18.9%

Cc1c(-c2ccc3c(c2)COC3)sc(N)c1C#N
inactive: [1] 4.7% | [2] -4.3% | [3] 27.2% | [4] 24.3% | [5] 47.8% | [6] -5.4%

CCC(CC)COC(=O)c1ccccc1C(=O)OCC(CC)CC
inactive: [1] -18.9% | [2] -33.3% | [3] -0.35% | [4] 3.6% | [5] -2.75% | [6] -16%

C(=NCCSSCCN=Cc1ccccc1)c1ccccc1
inactive: [1] 12.1% | [2] 10.3% | [3] 18.6% | [4] 10.1% | [5] -12.1% | [6] 21.6%

COC(=O)CC1C(OC)OC23CCC1C2(C)CCC1C3CCC2CC(OC3CCCCO3)CCC21C (configuration not stated)
inactive: [1] 19.1% | [2] 1.15% | [3] 9.55% | [4] 12.6% | [5] 3.2% | [6] 18.3%

CCc1ccc(O[Si](C)(C)C)cc1
inactive: [1] 5.35% | [2] 3.25% | [3] -15.6% | [4] -25.4% | [5] -21.9% | [6] -3.9%

CN1CC(O)c2cc(N=NC(N)=O)c(O)cc21 (configuration not stated)
inactive: [1] -16.6% | [2] -9.5% | [3] -4.85% | [4] 5.85% | [5] -7.25% | [6] -2.45%

COc1ccc(/C=N/n2cnc3c(sc(=S)n3-c3ccccc3)c2=O)cc1
inactive: [1] 23% | [2] 1.1% | [3] -8.45% | [4] -1.7% | [5] -23.7% | [6] 12.8%

CC(=O)Nc1c(Cl)cccc1[N+](=O)[O-]
inactive: [1] -25.1% | [2] -18.8% | [3] -4.75% | [4] -26.4% | [5] -5.8% | [6] 5.85%

COc1ccc(-c2c3c(nc4nc(SC)nc(SC)c24)CCCC3)cc1OC
inactive: [1] 1.15% | [2] -10.4% | [3] 1.25% | [4] 1.15% | [5] -2.65% | [6] 6.8%

CC(C)=CCN1c2ccccc2NC(=O)CC1C (configuration not stated)
inactive: [1] -24.1% | [2] -66.7% | [3] -6.55% | [4] 4.5% | [5] -10.9% | [6] -14.9%

CCOC(=O)c1nc2ccc(C(F)(F)F)cc2nc1Nc1ccc(Cl)c(Cl)c1
inactive: [1] -22.1% | [2] 4.1% | [3] -13.9% | [4] -19% | [5] -1.35% | [6] 6.15%

O=c1n(-c2ccccc2)c(=O)n2n1C1C=CC2C23C=CC12CCCC3 (configuration not stated)
inactive: [1] 13.8% | [2] 7.85% | [3] 9.05% | [4] 12% | [5] 26.2% | [6] 22.8%

CCCCc1ccccn1
inactive: [1] -9.1% | [2] 4.15% | [3] 14.1% | [4] -42.5% | [5] 7.4% | [6] 16.9%

O=C(O)c1sccc1Cc1ccsc1
inactive: [1] -6.85% | [2] -10.8% | [3] -8.65% | [4] -27.6% | [5] -25.9% | [6] 5%

CCC1(c2ccc(N3C(=O)c4cc(OC)c(OC)cc4C3=O)cc2)CCC(=O)NC1=O (configuration not stated)
inactive: [1] -6.25% | [2] 7.65% | [3] -7.25% | [4] -16.1% | [5] -16% | [6] -32.8%

O=C1CCCCC(=O)Nc2ccc3nc4ccccc4c(c3c2)SCCCCCCCCSc2c3ccccc3nc3ccc(cc23)N1
inactive: [1] -13.4% | [2] -9.65% | [3] 2.55% | [4] -6.05% | [5] -2.3% | [6] -4.2%

CC1(C)N=C(N)N=C(N)N1c1cccc(CCC(=O)Nc2cccnc2)c1
inactive: [1] 19.4% | [2] 1.4% | [3] 5.2% | [4] 9.05% | [5] -4.5% | [6] -6.3%

O=C(Cc1nc(-c2ccccc2)cc(=O)n1-c1ccccc1Cl)c1ccncc1
inactive: [1] 32.4% | [2] 12.5% | [3] -6.3% | [4] 21.2% | [5] -1.2% | [6] 20.4%
